High-throughput results (PubChem)
A selection: hits, their analogues and other compounds. The true share with any hit is near 2.4%.
D2 PAM-1: human D2 receptor positive allosteric modulation; P14416; DiscoveRx D2 beta-arrestin cells, luminescence, 90 min; 100% = 57 uM dopamine signal; potentiation, % (test concentration not listed); actives 0.23% (n = 360,000); AID 624464; in the data active = potentiation above about 50%
Target sequence (P14416 whole entry, looked up): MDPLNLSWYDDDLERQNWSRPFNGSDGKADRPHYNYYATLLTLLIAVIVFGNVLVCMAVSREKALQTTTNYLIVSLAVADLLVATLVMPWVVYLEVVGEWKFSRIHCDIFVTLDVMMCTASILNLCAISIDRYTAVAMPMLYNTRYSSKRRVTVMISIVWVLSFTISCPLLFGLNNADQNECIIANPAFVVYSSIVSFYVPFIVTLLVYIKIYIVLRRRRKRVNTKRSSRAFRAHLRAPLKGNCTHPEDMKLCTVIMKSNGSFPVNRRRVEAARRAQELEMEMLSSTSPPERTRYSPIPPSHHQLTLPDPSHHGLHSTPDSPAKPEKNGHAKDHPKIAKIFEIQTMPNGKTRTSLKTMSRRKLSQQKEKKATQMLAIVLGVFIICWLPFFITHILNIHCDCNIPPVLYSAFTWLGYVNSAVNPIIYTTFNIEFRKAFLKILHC
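PathHunter D2 cells, attached overnight at 37 deg C, received compound in DMSO plus dopamine at EC20 (50 nM final) for 90 min at 37 deg C. Beta-arrestin recruitment was read as luminescence after 1 h with detection reagent at ambient temperature.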
D2 ag-1: D2 dopamine receptor (human) agonism; P14416; HEK293 T-REx D2 cells, calcium flux agonist mode; activation, % at 2 µM; actives 0.53% (n = 340,000); AID 485358;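 active = activation over 3 SD above normal in the single-dose calcium agonist read, cut at about 30% in these data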; also: 0% is about no effect
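Tetracycline-induced HEK293 Trex cells with D2 receptor force-coupled to calcium signaling, plated overnight at 30 C and loaded with no-wash calcium dye. Calcium flux read kinetically for 180 s after compound addition; responses flag agonists.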
D2 antag: D2 dopamine receptor (human) antagonism; inhibition, % at 10 µM; P14416; actives 2% (n = 340,000); AID 485344; HEK293 TREx D2 cells, calcium flux, dopamine EC80; in the data active = inhibition above about 30%; inactive = below that, where a call was filed; also: 0% is about no effect
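Tetracycline-induced HEK293 T-REx cells expressing D2 force-coupled to calcium signalling were dye-loaded, exposed to compound for 180 s, then challenged with an EC80 of dopamine; calcium flux was followed kinetically for a further 180 s.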
D2 ag-2: agonists of human D2 dopamine receptor (beta-arrestin); P14416; activation, % (test concentration not listed); actives 0.084% (n = 360,000); AID 624465; DiscoveRx PathHunter D2 beta-arrestin, luminescence, 90 min; 100% = 57 uM dopamine signal; in the data active = activation above about 40%
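Agonist mode: compounds alone added to overnight-plated D2 PathHunter cells for 90 min at 37 C, with 57 uM final dopamine (EC100) defining full response. Beta-arrestin recruitment detected by chemiluminescent reagent, read after 1 h at ambient temperature.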
D2 PAM-2: positively modulates the human D2 dopamine receptor allosterically. P14416. HEK293 T-REx D2, calcium flux, EC20 dopamine potentiation. potentiation, % at 10 µM. actives 0.34% (n = 340,000). AID 485347;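 active = potentiation over 3 SD above the plate norm, cut at about 30% in these data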; also: 0% is about no effect
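Potentiation of an EC20 dopamine calcium response measured kinetically over 180 s, after a preceding 180 s compound-only read flagging agonists. Cells: inducible Hek293 Trex D2 line, 4000/well, cultured overnight at 30 C before dye loading.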
* hit, by the source's call; x = no result given.

SMILES	D2 PAM-1	D2 ag-1	D2 antag	D2 ag-2	D2 PAM-2
COc1ccc(-c2c(-c3cc(OC)cc(OC)c3)n(C)c3ccc(-c4cnc(N)nc4)cc23)cc1	-4.0	x	x	-4.2	x
Cc1ccc(NC(=O)C(Cc2ccccc2)n2cccc2)cc1C (centres undefined)	x	x	x	x	-21.9
CC(C)COC(=O)n1c(SCC(=O)N(C)C)nc2ccccc21	-7.3	-0.1	31.4*	-5.6	10.4
CSc1cccc(NC(=O)CN(c2cccc(C)c2)S(C)(=O)=O)c1	-8.6	0.7	30.1*	0.5	-8.6
CCC(=O)N1c2ccc(S(=O)(=O)NCc3ccc(F)cc3)cc2CC1C (centres undefined)	x	-0.4	x	x	-17.1
O=C(COC(=O)CNC(=O)c1ccccc1)Nc1ccc(F)c([N+](=O)[O-])c1	-5.7	0.3	34.4*	-2.8	7.8
Cc1cc(N2CCCC2)ccc1/C=C1\NC(=S)N(C)C1=O	-5.0	35.6*	9.7	-1.3	-6.9
Cc1ccc(-n2c(CNc3ccc(F)cc3)nnc2SCC(=O)NCc2ccco2)cc1	-10.1	0.4	33.9*	-3.7	17.5
COc1cc(C2c3c(oc4ccccc4c3=O)C(=O)N2c2nncs2)cc(OC)c1OC (centres undefined)	x	-0.2	x	x	0.3
Cc1cc(NC(=O)Nc2ccc(F)cc2)no1	0.9	0.1	-3.2	-4.2	40.1*
O=C1c2[nH]nc(-c3ccccc3O)c2C(c2ccc(Cl)cc2)N1CCc1ccccc1 (centres undefined)	x	2.1	x	x	-3.4
O=C(COc1cccc(C(F)(F)F)c1)NNC(=O)Cc1ccc(S(=O)(=O)N2CCOCC2)s1	-5.6	0.3	27.8	8.5	-5.3
CCCOc1ccc(NC(=O)CC2C(=O)N(c3ccc(C)cc3)C(=O)N2C2CCCC2)cc1 (centres undefined)	x	-0.8	x	x	23.5
O=C(COc1ccc(F)cc1)OCc1cc(=O)n2nc(C3CCCCC3)sc2n1	x	-0.8	x	x	-2.2
CC1CC(=O)Nc2ccccc2N1C(=O)COc1ccccc1C(N)=O (centres undefined)	-7.5	x	x	4.0	x
CCOC(=O)c1c(C)n(-c2ccc(C)cc2)c2c(CC(C)=O)c(Br)c(OC)c(O)c12	-3.7	0.4	-5.2	-1.2	3.5
COc1ccc(-n2nnnc2SCC(=O)c2cccc(OC)c2)cc1	-0.5	1.0	14.1	-0.6	-4.6
N#Cc1c(SCc2ccccc2)sc(C(=O)c2ccccc2)c1N	-1.5	-0.3	65.0*	-2.2	-12.2
CC1CCCN(CCCCOc2cccc(Br)c2)C1 (centres undefined)	-32.3	0.2	75.0*	0.1	-20.2
Cc1ccc(-c2nn(-c3ccccc3)cc2CO)cc1	-3.3	0.0	2.1	-2.0	16.9
COC(=O)c1ccc2c(=O)n(CCCCCC(=O)NCc3ccc(Cl)cc3)c(=O)[nH]c2c1	x	25.7	x	x	x
COc1ccccc1-c1cc2nc(C)c(CCC(=O)NCCc3ccc(SC)cc3)c(C)n2n1	x	-1.4	x	x	0.0
COc1ccc(CN2CCN(C(=O)c3ccco3)CC2)c(OC)c1OC	60.2*	x	x	46.4*	x
O=C(NCC(c1ccco1)N1CCN(c2ccccc2F)CC1)C(=O)NC1CCCCC1 (centres undefined)	-2.2	1.6	9.4	6.3	8.3
Cc1ccc(N2CCN(S(=O)(=O)c3ccc4oc(=O)c5ncn(C)c5c4c3)CC2)c(C)c1	x	-1.1	x	x	1.2
SMILES	D2 PAM-1	D2 ag-1	D2 antag	D2 ag-2	D2 PAM-2
Cc1cccnc1NC(=O)CCc1c[nH]c2ccccc12	1.0	0.4	31.2*	0.9	5.1
CC(=O)c1ccc(N2CCN(C(=O)/C=C/c3ccc(S(=O)(=O)N4CCOCC4)cc3)CC2)cc1	-7.0	0.7	49.7*	-3.3	-7.6
Cc1c(Cl)cccc1NC(=S)NC1CCN(Cc2ccccc2)CC1	-37.6	1.5	85.3*	0.5	-22.0
Cc1cccc(N2CCN(C(=O)CNC(=O)c3ccccc3)CC2)c1C	-6.0	-1.2	33.1*	0.2	12.8
COc1cc(NC(=O)CCCn2c(=O)oc3ccccc32)cc(OC)c1	-9.5	x	x	-0.8	x
Cc1ccsc1/C=N\NC(=O)CCc1c(C)n[nH]c1C	1.6	-0.8	-7.7	-5.8	-1.4
COc1ccccc1-c1ccc(/C=C2\C=CC(=O)O2)o1	-5.1	66.3*	-12.0	-1.5	-6.4
CCOCc1cc(CN2CCN(c3ccccc3OC)CC2)c(O)c2ncccc12	x	-1.0	x	x	-8.6
O=C(NCCCN1CCCCC1)c1ccc2c(c1)ncn2C1CCCC1	-24.5	0.5	30.1*	-4.1	-4.3
CCOc1ccc(CNC(=O)c2ccc3c(c2)N(CC)CCS3)cc1	-9.5	1.0	60.9*	0.9	-17.3
Cc1ccc(C)c(NC(=O)Cn2c(=O)n(-c3ccccc3C)c(=O)c3c2c2cc(C)ccc2n3C)c1	x	-0.7	x	x	10.9
Cc1ccccc1-n1nnnc1Sc1nnnn1-c1ccccc1	-9.5	-0.2	12.1	-1.5	2.2
COc1cc(OC)cc(C(=O)NC(C(=O)Nc2ccc(N3CCOCC3)cc2)C(C)C)c1 (centres undefined)	-20.8	-0.2	1.5	0.9	-4.6
O=C(c1cnn2cccnc12)N1CCN(Cc2ccc3c(c2)OCO3)CC1	-5.0	17.7	-5.5	-1.7	-3.7
CCOC(=O)C1CCN(C(=O)CCc2ccccc2)CC1	-5.1	0.1	-3.6	-3.8	-3.6
Cc1cc(N2CCCC2)ccc1/C=C1/C(=O)N(C)C(=S)N1C	-5.8	8.4	59.5*	-3.6	-3.3
COc1ccc(-c2[nH]ncc2CN2CCC(O)(c3ccc(Cl)cc3)CC2)cc1	-12.3	-0.8	17.9	2.1	-22.0
Cc1ccc(CNC(=O)c2ccc(N3CCC4(CC3)CC(c3ccccc3)=NO4)c([N+](=O)[O-])c2)cc1	-28.2	6.9	45.2*	-3.0	-7.2
Cc1cccc(N2CCN(C(=O)C3CCN(S(=O)(=O)c4cccs4)CC3)CC2)c1C	x	-0.4	x	x	-5.9
CCN(CC)CCNCc1ccc(-c2ccc(Cl)cc2)o1	-29.6	0.5	33.4*	0.7	-23.7
O=C(NCC1COc2ccccc2O1)c1ccc(Cl)c(S(=O)(=O)N2CCOCC2)c1 (centres undefined)	-0.9	0.9	30.6*	-1.7	-1.1
CCOC(=O)c1sc2nc(CSc3ccccc3)nc(N3CCCN(C)CC3)c2c1C	-0.6	0.1	53.2*	-1.5	-27.0
CCn1cc2nc(SCC(=O)Nc3ccc(F)cc3F)n(Cc3ccccc3)c(=O)c2n1	-9.1	-0.2	31.9*	-3.8	8.7
CC1CCN(CC(=O)N2CCc3ccccc32)CC1	-10.7	0.3	53.6*	1.8	-21.8
